The source made the active and inactive calls.
Assays:
[1] = biological target: Albumin (Bos taurus) (UniProt P02769); assay: bovine serum albumin binders on microarray, profiling panel, artefact control for SMM control protein annotation, biochemical, small-molecule microarray, Alexa647 label, 635/667 nm fluorescence (AID 1118); conditions: BSA-A647 binding, fluorescence 635 nm, higher = more signal;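 also: score merges 667 nm emission intensity and signal-to-noise per printed compound spot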
[2] = small-molecule microarray binders of probe aXIP, primary screen, biochemical, NeuroSMM set, 635/667 nm fluorescence (AID 1119); conditions: higher = more signal, called active from +8 up or from −8 down;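 also: probe is the protein aXip251-270 applied at 1 µg/mL to compound-printed slides; binding of probe to printed compounds measured as 667 nm fluorescence plus signal to noise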
[3] = small-molecule binders of probe aNOTCH3, primary screen, biochemical, small-molecule microarray, 635/667 nm fluorescence (AID 1120); conditions: higher = more signal;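 also: probe is a biotin-tagged antibody raised against NOTCH3 rather than NOTCH3 protein; score merges spot fluorescence near 667 nm with spot signal to noise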
[4] = small-molecule binders of probe aNOTCH2, primary screen, biochemical, small-molecule microarray, 635/667 nm fluorescence (AID 1121); conditions: higher = more signal;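 also: score merges feature fluorescence read at 667 nm with its signal to noise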
[5] = biological target: Carbonic anhydrase 2 (Homo sapiens) (UniProt P00918); assay: CAII small-molecule binders, profiling panel, biochemical, small-molecule microarray, Alexa647-labelled CAII (AID 1122); conditions: CAII-A647 binding fluorescence, higher = more signal
[6] = COS7 lysate on small-molecule microarray, probe aHis, 635 nm (AID 1123); conditions: COS7 cell lysate, fluorescence, higher = more signal;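 also: z-score combines 667nm fluorescence intensity with signal-to-noise per printed compound spot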
[7] = compound binding in COS7 lysate, probe aLAP1, primary screen, cell lysate, small-molecule microarray (AID 1124); conditions: probe aLAP1, fluorescence, higher = more signal;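 also: lysate comes from COS7 cells expressing LAP1 and is applied at 0.3 µg/mL; score merges spot fluorescence near 667 nm with signal-to-noise over triplicate slides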
[8] = system: Sam68 (KHDRBS1); assay: Sam68 small-molecule binders, primary screen, biochemical, small-molecule microarray, 635 nm fluorescence (AID 1125); conditions: small-molecule microarray binding, higher = more signal;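 also: score merges 667 nm channel intensity with signal to noise over triplicate slides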
[9] = system: Chordin-like protein 2 (CHRDL2); assay: CHRDL2 small-molecule binders, primary screen, biochemical, small-molecule microarray, 635 nm fluorescence (AID 1126); conditions: small-molecule microarray binding, fluorescence 635 nm; higher = more signal;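 also: printed compound slides probed with Chrdl2 protein at 4 µg/mL for 1 h at 4 C; score merges 667 nm emission intensity with signal to noise over three replicate slides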
[10] = biological target: Concanavalin-A (Canavalia ensiformis) (UniProt P02866); assay: ConA small-molecule binders, primary screen, artefact control for SMM control protein annotation, biochemical, small-molecule microarray, Alexa647 label, 635 nm (AID 1127); conditions: ConA-A647 binding fluorescence, higher = more signal;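 also: z combines 667 nm emission intensity with signal-to-noise across three replicate slides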
Sequence of Concanavalin-A (Canavalia ensiformis) (P02866 whole entry, looked up): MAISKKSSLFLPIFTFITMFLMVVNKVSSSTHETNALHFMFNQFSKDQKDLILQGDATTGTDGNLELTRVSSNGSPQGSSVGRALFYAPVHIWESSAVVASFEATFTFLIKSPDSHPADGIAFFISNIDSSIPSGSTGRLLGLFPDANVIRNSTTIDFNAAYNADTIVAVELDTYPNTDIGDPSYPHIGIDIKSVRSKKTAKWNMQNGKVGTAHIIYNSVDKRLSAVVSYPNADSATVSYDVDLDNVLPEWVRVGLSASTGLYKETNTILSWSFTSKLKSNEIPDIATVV

[11] = anti-His antibody binders, primary screen, artefact control for SMM control protein annotation, biochemical, small-molecule microarray, 635 nm fluorescence (AID 1128); conditions: anti-His Alexa647 antibody binding, higher = more signal;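 also: score merges feature fluorescence with signal-to-noise for each printed compound spot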
[12] = system: Human papillomavirus type 1a E7 protein (residues 1-88); assay: HPV1a E7 small-molecule binders, primary screen, biochemical, small-molecule microarray, residues 1-88, 635 nm (AID 1129); conditions: small-molecule microarray binding, fluorescence 635 nm; higher = more signal
[13] = biological target: Focal adhesion kinase 1 (Homo sapiens) (UniProt Q05397); assay: small-molecule microarray binders of FAK, primary screen, biochemical, 635/667 nm fluorescence, BSA, DTT (AID 1130); conditions: PTK2 binding, 635 nm fluorescence, higher = more signal;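 also: composite of spot emission at 667 nm and signal to noise over triplicate slides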
Sequence of Focal adhesion kinase 1 (Homo sapiens) (Q05397 whole entry, looked up): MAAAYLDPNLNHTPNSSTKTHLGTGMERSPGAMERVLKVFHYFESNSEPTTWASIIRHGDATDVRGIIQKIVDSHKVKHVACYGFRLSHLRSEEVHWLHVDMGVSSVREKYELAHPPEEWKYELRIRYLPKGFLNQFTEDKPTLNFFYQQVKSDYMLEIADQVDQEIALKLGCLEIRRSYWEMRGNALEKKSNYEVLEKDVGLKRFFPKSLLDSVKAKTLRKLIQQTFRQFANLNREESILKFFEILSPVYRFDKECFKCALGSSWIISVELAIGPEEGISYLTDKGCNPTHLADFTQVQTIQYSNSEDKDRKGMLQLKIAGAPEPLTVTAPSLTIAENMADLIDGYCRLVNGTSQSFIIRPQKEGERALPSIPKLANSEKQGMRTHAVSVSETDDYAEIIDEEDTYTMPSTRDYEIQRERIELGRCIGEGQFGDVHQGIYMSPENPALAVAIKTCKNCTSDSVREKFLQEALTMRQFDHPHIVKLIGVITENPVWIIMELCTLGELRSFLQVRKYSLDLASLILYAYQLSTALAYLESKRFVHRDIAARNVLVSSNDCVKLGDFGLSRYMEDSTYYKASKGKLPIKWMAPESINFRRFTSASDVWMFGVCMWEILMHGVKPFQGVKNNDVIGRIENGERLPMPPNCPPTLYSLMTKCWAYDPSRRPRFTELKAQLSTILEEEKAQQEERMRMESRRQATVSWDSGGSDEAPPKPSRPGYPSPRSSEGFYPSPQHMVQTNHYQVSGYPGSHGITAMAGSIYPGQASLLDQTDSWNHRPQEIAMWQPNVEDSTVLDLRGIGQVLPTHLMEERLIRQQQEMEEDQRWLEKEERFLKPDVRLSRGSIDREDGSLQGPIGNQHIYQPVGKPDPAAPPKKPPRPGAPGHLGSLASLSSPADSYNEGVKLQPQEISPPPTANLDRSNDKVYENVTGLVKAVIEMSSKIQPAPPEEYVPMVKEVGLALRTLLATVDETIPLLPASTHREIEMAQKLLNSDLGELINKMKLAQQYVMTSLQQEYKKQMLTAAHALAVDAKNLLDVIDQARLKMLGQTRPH

[14] = system: Fibrinogen (Alexa647-labelled); assay: fibrinogen binders on compound microarrays, profiling panel, artefact control for SMM control-protein annotation, biochemical, small-molecule microarray, 635/667 nm fluorescence (AID 1131); conditions: fibrinogen-A647 binding fluorescence, higher = more signal;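 also: z-score merges 667 nm fluorescence with per-spot signal-to-noise over triplicate slides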
[15] = biological target: Follistatin (Homo sapiens) (UniProt P19883); assay: follistatin binders on small-molecule microarrays, primary screen, biochemical, small-molecule microarray, 635/667 nm fluorescence (AID 1132); conditions: FST binding, 635 nm fluorescence, higher = more signal
Sequence of Follistatin (Homo sapiens) (P19883 whole entry, looked up): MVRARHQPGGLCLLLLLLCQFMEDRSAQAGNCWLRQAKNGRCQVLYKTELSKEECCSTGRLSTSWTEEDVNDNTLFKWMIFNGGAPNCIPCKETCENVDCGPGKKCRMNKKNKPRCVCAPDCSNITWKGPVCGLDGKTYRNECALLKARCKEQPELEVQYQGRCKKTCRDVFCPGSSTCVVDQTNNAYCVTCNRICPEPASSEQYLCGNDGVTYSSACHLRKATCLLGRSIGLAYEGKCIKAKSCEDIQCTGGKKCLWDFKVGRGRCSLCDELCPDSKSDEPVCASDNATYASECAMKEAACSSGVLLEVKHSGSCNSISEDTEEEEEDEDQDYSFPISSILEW

[16] = biological target: Fibroblast growth factor 2 (Homo sapiens) (UniProt P09038); assay: FGF2 binders on small-molecule microarrays, primary screen, biochemical, small-molecule microarray, 635/667 nm fluorescence (AID 1133); conditions: small-molecule microarray binding, FGF2, fluorescence 635/667; higher = more signal
Sequence of Fibroblast growth factor 2 (Homo sapiens) (P09038 whole entry, looked up): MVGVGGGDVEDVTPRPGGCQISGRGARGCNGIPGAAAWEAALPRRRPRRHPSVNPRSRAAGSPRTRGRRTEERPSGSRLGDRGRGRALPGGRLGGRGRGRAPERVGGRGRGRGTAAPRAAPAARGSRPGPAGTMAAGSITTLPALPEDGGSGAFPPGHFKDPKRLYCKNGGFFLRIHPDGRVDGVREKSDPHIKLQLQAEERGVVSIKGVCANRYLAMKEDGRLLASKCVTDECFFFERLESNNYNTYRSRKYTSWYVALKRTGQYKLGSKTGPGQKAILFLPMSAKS

[17] = mitochondrial membrane potential change in A549 cells, profiling panel, cell-based, JC-1 fluorescence, basal, 24 h, 100 nL (AID 1138); conditions: higher = more signal;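 also: A549 lung adenocarcinoma cells under basal conditions with no added stimulus; test concentration not given here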
[18] = system: Lefty1; assay: Lefty1 binders on small-molecule microarrays, primary screen, biochemical, small-molecule microarray, 635/667 nm fluorescence (AID 1139); conditions: small-molecule microarray binding, fluorescence 635/667; higher = more signal
[19] = system: wheat germ agglutinin (Triticum aestivum), Alexa647-labelled; assay: wheat germ agglutinin binders on compound microarrays, profiling panel, artefact control for SMM control-protein annotation, biochemical, small-molecule microarray, 635/667 nm fluorescence (AID 1140); conditions: WGA-A647 binding, 635 nm fluorescence, higher = more signal;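 also: score merges 667 nm feature emission with signal to noise over triplicate slides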
[20] = biological target: Luciferin 4-monooxygenase (Photinus pyralis) (UniProt P08659); assay: firefly luciferase enzyme inhibitors, primary screen, biochemical, luminescence, purified enzyme, 2006 set (AID 1141); conditions: SteadyGlo luminescence, 30 min, higher = more signal, called active from +8 up or from −8 down;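 also: cell-free assay with purified firefly luciferase at 100 ng per well in PBS; test concentration not given here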
Sequence of Luciferin 4-monooxygenase (Photinus pyralis) (P08659 whole entry, looked up): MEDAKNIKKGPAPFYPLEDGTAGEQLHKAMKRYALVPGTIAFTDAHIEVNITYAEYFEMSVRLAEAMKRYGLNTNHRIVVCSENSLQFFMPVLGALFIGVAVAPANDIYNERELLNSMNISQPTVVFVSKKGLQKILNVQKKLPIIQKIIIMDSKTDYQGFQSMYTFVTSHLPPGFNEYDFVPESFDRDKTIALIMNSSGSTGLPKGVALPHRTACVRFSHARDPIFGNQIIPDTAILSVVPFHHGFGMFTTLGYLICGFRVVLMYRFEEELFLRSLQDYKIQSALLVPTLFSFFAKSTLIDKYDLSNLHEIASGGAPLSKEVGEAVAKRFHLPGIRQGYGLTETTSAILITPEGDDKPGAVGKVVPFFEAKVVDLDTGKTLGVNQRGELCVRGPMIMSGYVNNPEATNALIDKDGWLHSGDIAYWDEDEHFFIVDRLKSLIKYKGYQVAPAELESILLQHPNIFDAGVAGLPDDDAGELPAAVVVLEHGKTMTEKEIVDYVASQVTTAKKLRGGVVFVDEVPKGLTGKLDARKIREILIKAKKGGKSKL

Sequence of Albumin (Bos taurus) (P02769 whole entry, looked up): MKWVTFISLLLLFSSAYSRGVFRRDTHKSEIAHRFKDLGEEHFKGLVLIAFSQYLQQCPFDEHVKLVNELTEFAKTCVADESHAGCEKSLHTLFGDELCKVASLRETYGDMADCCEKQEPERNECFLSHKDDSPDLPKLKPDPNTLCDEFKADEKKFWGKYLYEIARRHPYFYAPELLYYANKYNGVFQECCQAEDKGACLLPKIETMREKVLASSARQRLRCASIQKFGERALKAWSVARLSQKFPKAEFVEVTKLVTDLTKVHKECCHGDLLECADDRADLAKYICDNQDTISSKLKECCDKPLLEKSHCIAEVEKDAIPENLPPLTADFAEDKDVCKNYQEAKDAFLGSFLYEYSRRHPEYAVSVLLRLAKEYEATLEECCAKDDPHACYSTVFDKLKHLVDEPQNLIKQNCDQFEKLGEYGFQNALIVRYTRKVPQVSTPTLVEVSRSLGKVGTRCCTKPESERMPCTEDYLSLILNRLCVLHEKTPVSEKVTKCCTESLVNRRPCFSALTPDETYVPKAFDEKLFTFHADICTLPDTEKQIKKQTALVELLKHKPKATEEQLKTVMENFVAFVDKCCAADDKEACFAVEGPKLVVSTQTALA

| SMILES | composite z-score [1] | composite Z-score [2] | composite z-score [3] | composite z-score [4] | composite z-score [5] | composite z-score [6] | composite z-score [7] | composite z-score [8] | composite z-score [9] | composite z-score [10] | composite z-score [11] | composite z-score [12] | composite z-score [13] | composite z-score [14] | composite z-score [15] | composite z-score [16] | z-score [17] | composite z-score [18] | composite z-score [19] | z-score [20] |
| --- | --- | --- | --- | --- | --- | --- | --- | --- | --- | --- | --- | --- | --- | --- | --- | --- | --- | --- | --- | --- |
| COCCOC(=O)N1C(=O)[C@@]2(c3cc(C#CC4(O)CCCCCC4)ccc31)[C@H](c1ccc(O)cc1)N1[C@H](c3ccccc3)[C@H](c3ccccc3)OC(=O)[C@H]1[C@@H]2C(=O)N1CCN(c2ncccn2)CC1 | 0.521 | 0.883 (inactive) | 0.0562 | -0.12 | 0.437 | 1.29 | 0.46 | 1.29 | -0.163 | 1.12 | 0.388 | 1.17 | 0.839 | 0.576 | 1.06 | 1.32 | -0.976 | 0.497 | 0.417 | -0.47 (inactive) |
| CCCC[C@@H](O)C1=C(COc2ccccc2)C[C@H]2C(=O)N(Cc3ccccc3)C(=O)[C@H]2[C@H]1CO | 0.0031 | -0.861 (inactive) | -0.287 | -0.0795 | 0.099 | 0.523 | -0.523 | 0.426 | 0.228 | 0.395 | -0.412 | -0.0512 | -0.0235 | 0.832 | 0.269 | 0.275 | 0.85 | 0.634 | 0.371 | -1.25 (inactive) |
| C[N+](C)(C)CCCC[C@@H]1NC(=O)[C@@H]2C[C@H](C(=O)NCCCCCCN)[C@H](c3cccc(OCCO)c3)N2C1=O | 0.919 | 1.24 (inactive) | 0.39 | 0.409 | 0.608 | 1.54 | 0.731 | 1.31 | 0.518 | 1.12 | 3.26 | 1.16 | 0.866 | 0.841 | 0.976 | 0.5 | 0.197 | 1.16 | 1.11 | -0.583 (inactive) |
| CCCC=C(CCC)[C@@H](NP(=O)(c1ccccc1)c1ccccc1)c1ccc(-c2ccccc2)cc1 | 0.91 | 0.439 (inactive) | 0.36 | 0.0117 | 0.561 | 2.52 | 0.272 | 1.34 | -0.465 | 1.09 | 0.809 | 1.21 | 0.332 | 0.997 | 1.11 | -0.0567 | -2.3 | 0.38 | 1.25 | 2.64 (inactive) |
| N#Cc1ccc(NN2C(C(O)c3ccc(Br)cc3)C=CC3C(=O)N(c4ccccc4)C(=O)C32)cc1 (stereo not given) | 0.539 | 0.718 (inactive) | 0.43 | 0.357 | 0.721 | 3.24 | 1.35 | 0.83 | 0.195 | 1.07 | 1.28 | 1.18 | 0.633 | 0.561 | 0.873 | 0.127 | 0.494 | -0.0682 | 1.49 | -0.517 (inactive) |
| CC1CC/C=C\[C@H]2OC34C=CCN(C(C)(C)C)C(=O)[C@H]3N(CCCCCO)C(=O)[C@@H]4C2C(=O)O1 (stereo not given in full) | -0.0891 | -0.838 (inactive) | -0.219 | -0.153 | 0.887 | -0.658 | -0.55 | -0.883 | -1.34 | -2.1 | -1.24 | -1.07 | -0.83 | -1.65 | -0.898 | -0.447 | -0.227 | -0.113 | -0.51 | 0.152 (inactive) |
| CCCC=C(CCC)[C@@H](NS(=O)(=O)CC12CCC(CC1=O)C2(C)C)c1ccc(C(=O)OC)cc1 (stereo not given in full) | 0.0225 | 0.234 (inactive) | 0.344 | 0.0727 | -0.0343 | 2.12 | 0.154 | 0.96 | -0.14 | 0.438 | 1.33 | 0.71 | 0.187 | 0.0749 | 0.107 | -0.056 | 0.237 | 0.134 | 0.301 | 2.15 (inactive) |
| O=C1O[C@H](c2ccccc2)[C@H](c2ccccc2)N2[C@H]1[C@@H](C(=O)O)[C@]1(C(=O)Nc3ccc(C#CCCO)cc31)[C@H]2c1ccccc1OCCO | 0.713 | -0.308 (inactive) | -0.19 | -0.124 | 0.729 | 0.676 | 0.681 | 0.794 | -0.579 | 0.991 | 0.84 | 0.0764 | 0.0281 | 0.289 | 0.622 | -0.0212 | -0.689 | 0.404 | 0.842 | -0.747 (inactive) |
| O=C1O[C@@H](c2ccccc2)[C@@H](c2ccccc2)N2[C@@H](c3ccc(OCCO)cc3)[C@]3(C(=O)Nc4ccc(C#CC5=CCCCC5)cc43)[C@@H](C(=O)NC[C@H](O)c3ccccc3)[C@H]12 | -0.948 | -0.176 (inactive) | 1.03 | 0.338 | 0.117 | 1.57 | 0.109 | 1.3 | 1.16 | 1.17 | 2.25 | 1.21 | 0.234 | 0.829 | 1.42 | 1.38 | -1.48 | 1.25 | 0.254 | -0.773 (inactive) |
| Oc1ccc2cc[n+](Cc3cc4c(cc3Br)OCO4)cc2c1 | -1.19 | -0.399 (inactive) | -0.333 | -0.108 | 0.908 | -0.129 | -0.127 | -0.538 | -0.496 | -0.985 | -0.706 | -1.93 | -0.947 | -1.38 | -0.145 | -0.387 | 0.938 | -1.15 | 0.136 | -1.13 (inactive) |
| O=C1OCCC/C=C\[C@H]2OC34C=CCN(c5ccc6ccccc6c5)C(=O)[C@H]3N(CCO)C(=O)[C@@H]4C12 (stereo not given in full) | -1.75 | 0.278 (inactive) | -0.355 | -0.213 | 0.959 | -0.237 | 1.48 | -0.359 | -2.13 | -1.39 | -0.218 | -0.637 | -0.774 | -2.11 | -1.2 | -0.634 | -0.817 | -1.22 | 1.13 | 0.235 (inactive) |
